Rows were chosen to be rich in hits. Some 7.5% of all compounds tested hit in one or more screens of this group.
ELG1 genotoxic – induces genotoxicity in HEK293T cells with luciferase-tagged ELG1; 330,000 compounds, 1.3% hits; HEK293T ELG1-luciferase reporter, luminescence, 16 h; Potency, µM (doses to about 46 µM), without a hit: at the highest dose activity change, positive = activation, actives largely listed as activators; AID 504466; note: % of control where 0% means no effect; nearly all actives have a fitted effect of over 60% in size
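Genotoxicity was scored as increased ELG1-luciferase reporter signal, measured by ONE-Glo luminescence (30 min, room temperature). Compound or vehicle exposure of the HEK293T reporter cells lasted 16 hr at 37°C.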
NPC1 promoter act – activators of NPC1 promoter | Huh7 NPC1 promoter luciferase reporter, 24 h | Potency, µM (top dose mostly 9.22 µM), for inactives: at the top dose activation, actives largely listed as activators | 320,000 compounds, 2.4% hits | AID 485313; note: % of control where 0% means no effect; nearly all actives have a fitted effect of over 60% in size
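Huh7 cells stably carrying NPC1 promoter–luciferase, plated in Opti-MEM with 10% FBS for 2 h, were exposed to compound in DMSO for 24 h at 37 °C; luciferase reagent was added for 10 min and luminescence read.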
FLuc counter – counter-screen for miR-21 project: firefly luciferase inhibitors or activators; P08659; purified FLuc, Km substrates, luminescence inhibition; Potency, µM (top dose mostly 57.5 µM), inactives show at the top dose activity change, negative = inhibition, usual class: inhibitors; 360,000 compounds, 6.9% hits; AID 588342;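 note: plate controls were vehicle for no effect and reference inhibitor for full effect; nearly all actives have a fitted effect of over 55% in size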
Target sequence (P08659 whole entry, looked up): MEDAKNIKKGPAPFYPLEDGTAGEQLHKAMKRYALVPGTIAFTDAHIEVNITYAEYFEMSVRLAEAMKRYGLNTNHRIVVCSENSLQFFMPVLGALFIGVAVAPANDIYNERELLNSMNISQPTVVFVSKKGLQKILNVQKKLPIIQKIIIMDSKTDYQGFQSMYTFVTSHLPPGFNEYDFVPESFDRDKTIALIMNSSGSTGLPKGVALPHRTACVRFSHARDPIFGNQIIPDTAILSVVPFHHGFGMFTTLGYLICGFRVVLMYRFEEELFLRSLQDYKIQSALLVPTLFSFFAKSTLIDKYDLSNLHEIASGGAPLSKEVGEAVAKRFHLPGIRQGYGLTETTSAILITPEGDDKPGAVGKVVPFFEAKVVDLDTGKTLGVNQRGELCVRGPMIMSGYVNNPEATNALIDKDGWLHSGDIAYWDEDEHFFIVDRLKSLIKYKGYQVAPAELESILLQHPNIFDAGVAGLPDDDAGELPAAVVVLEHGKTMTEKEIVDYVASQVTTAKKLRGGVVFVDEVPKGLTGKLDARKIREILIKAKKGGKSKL
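Purified P. pyralis luciferase (10nM final) with 10uM D-luciferin and 10uM ATP (Km levels) in 50mM Tris acetate pH 7.5, 10mM Mg acetate, 0.01% Tween-20, 0.05% BSA; qHTS 6-point titration, ~60 µM downward; luminescence read.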
SMN2 splice enh – enhancers of SMN2 splice variant expression. HEK293 SMN2-luciferase splicing reporter, luminescence, 30-36 h. Potency, µM (titrated, usually from 46.1 µM), inactives show top-dose activity change, positive = activation, hits mostly activators. 210,000 compounds, 2.8% hits; note: % of control where 0% means no effect; nearly all actives have a fitted effect of over 55% in size
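HEK293 cells carry an SMN2 minigene-luciferase reporter in which exon 7 inclusion puts luciferase in frame. Cells were seeded at 2000 cells/well, attached for 10-12 hours, then exposed to compounds for 30-36 hours at 37C before ONE-Glo luminescence.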
Rab9 prom act – activators of Rab9 promoter. Huh7 Rab9 promoter-luciferase reporter, luminescence, 24 h. Potency, µM (doses to about 9.22 µM), for inactives: top-dose activation, negative = inhibition, most hits filed as activators. 320,000 compounds, 2.8% hits. AID 485297; note: % of control where 0% means no effect; nearly all actives have a fitted effect of over 60% in size
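Measured in stably transfected Huh7 cells bearing a Rab9 promoter–luciferase construct: 24 h compound treatment at 37 °C, followed by luminescence detection.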
An asterisk follows results filed as active; ? = inconclusive; · = no result given; [ ] = another dose, or the depositor's remark. Calls come from the whole dose curve; as a rule, active = well fitted curve in the direction sought with a large enough effect; inconclusive = small, poorly fitted or top-dose-only effect, or another doubt; inactive = no such curve, though single readings can be large; an effect the other way counts as inactive or inconclusive. Potency is the fitted concentration of half-maximal effect.

SMILES | ELG1 genotoxic | NPC1 promoter act | FLuc counter | SMN2 splice enh | Rab9 prom act
Cc1cc(C)cc(N2C(=O)CSC23C(=O)N(CC(=O)NC2CCCCC2)c2ccccc23)c1 (configuration not stated) | · | · | -7.8% | · | ·
C=CC(C)N1C(=O)S/C(=C\c2ccc(N3CCOCC3)cc2C)C1=O (configuration not stated) | ? | ? | 10.7µM* | -37.6% | ?
COC(=O)c1ccc(C#Cc2ccccc2)o1 | 13.9% | 19.0% | 16.9µM* | · | 17.4%
O=C(COc1ccc(Cl)cc1)Nc1ncccn1 | 20.6µM* | 13.1% | 19µM* | 7.8% | 16.3%
Cc1c(CCC(=O)N2CCC(C(=O)O)CC2)c(=O)oc2cc3oc4c(c3cc12)CCCC4 | 0.0% | 0.3% | 10.7µM* | · | 5.0%
O=C(c1cc(-c2ccc(Cl)c(Cl)c2)on1)N1CCOCC1 | ? | 1.41µM* | 3.01µM* | · | 2.82µM*
NC(N)=Nc1nc2ccc(Cl)cc2c(=O)[nH]1 | -2.7% | -5.2% | -1.7% | -2.3% | -0.1%
Cc1nn(-c2ccc(N3CCCC3)nn2)c(C)c1CCC(=O)Nc1ccccc1 | · | · | -5.6% | · | ·
CCOC(=O)C1CCN(C(=O)/C=C/c2ccc(OC)cc2)CC1 | 4.11µM* | 0.708µM* | 7.57µM* | 6.31µM* | 0.316µM*
O=C(COc1ncnc2cc(Cl)ccc12)c1ccc2c(c1)OCCO2 | ? | 3.16µM* | 1.9µM* | · | 0.631µM*
O=C1CC(c2nnc(Cc3ccc(F)cc3)o2)CN1c1ccccc1 (configuration not stated) | · | · | -0.5% | -3.9% | ·
Cc1ccc(N2CC(NC(=O)c3cccc(Cl)c3)CC2=O)cc1C (configuration not stated) | · | · | 4.8% | · | ·
Cn1cc(Cl)c(C(=O)Nc2nccs2)n1 | 23.8% | 15.5% | -18.7% | · | 21.8%
Cc1ccc(C)c(N2CCN(C(=O)Cn3c(=O)c4cccn4c4ccc(F)cc43)CC2)c1 | · | · | 2.7% | · | ·
CCCN1C(=O)/C(=C\C=C2/Sc3ccccc3N2CC)SC1=S | -1.9% | -2.6% | -17.4% | -11.8% | -2.0%
CCOc1ccc(-c2nc(C#N)c(NCc3ccco3)o2)cc1 | 6.2% | -0.8% | ? | -10.7% | -3.5%
CCOc1ccc2nc(N3CCCC(C(=O)Nc4ccc(OC)c(Cl)c4)C3)sc2c1 (configuration not stated) | · | · | 3.01µM* | 20µM* | ·
Cc1nc(NC(=O)/C=C/c2ccc(F)cc2)sc1C(=O)N(C)C | 7.3% | 0.5% | 16.9µM* | 26.6% | -5.2%
CCCC(=O)N1CCc2cc(-c3nc(N)sc3C)ccc21 | ? | ? | 12µM* | · | 3.16µM*
CCCC(=O)Nc1ccccc1NC(=O)c1ccc2c(c1)OCO2 | 0.5% | 1.5% | -0.5% | · | 10.1%
O=Cc1c(-c2ccc(F)cc2)nc2ccccn12 | 3.0% | 10.3% | -9.7% | -3.8% | 14.0%
Cc1ccsc1C(=O)N/N=C/C=C/c1ccccc1[N+](=O)[O-] | ? | 17.4% | ? | -6.2% | ?
CCCN1C(=O)N(c2cccc(C)c2)C(C)(O)CC1(C)C (configuration not stated) | -4.1% | -2.2% | -1.7% | · | 0.9%
Cc1ccc(-n2c(=O)cc(N3CCN(c4ccccc4Cl)CC3)[nH]c2=O)cc1 | · | · | -2.2% | · | ·
COc1ccc(C(=O)NCCn2cc(SCC(=O)NCc3ccco3)c3ccccc32)cc1 | 4.9% | 19.7% | 16.9µM* | -50.1% | ?
SMILES | ELG1 genotoxic | NPC1 promoter act | FLuc counter | SMN2 splice enh | Rab9 prom act
CCn1c(/C=C/c2c(C)[nH]c3ccccc23)nc2ccccc2c1=O | 7.0% | -1.8% | -2.7% | -5.8%[1.84 µM] | 9.5%
N=c1ccn2c(n1)O[C@H]1[C@@H](OP(=O)(O)O)[C@H](CO)O[C@H]12 | · | · | · | -10.7%[9.22 µM] | ·
COc1ccc(NC(=O)CC2C(=O)N(c3ccc(F)cc3)C(=O)N2Cc2ccco2)cc1 (configuration not stated) | · | · | -6.9% | · | ·
O=C(CC(=O)c1ccccc1)Nc1cccnc1Cl | ? | ? | 12µM* | 12.6µM* | ?
Cc1ccc(C(=O)COC(=O)c2ccc(Br)o2)cc1C | 3.8% | 2.2% | 10.7µM* | 9.8% | 16.1%
Cc1csc(=Nc2ccccc2)n1C | 8.1% | 3.0% | -17.7% | 18.1% | 2.2%
C=CC(=O)OCCCCCCOC(=O)C=C | · | · | · | -9.3% | ·
Cc1cc(-c2cc(-c3ccccc3)on2)nc(NC2CCCC2)n1 | 2.8% | 7.8% | ? | · | 0.3%
Cc1ccc(-c2cn(-c3ccccc3F)c(=S)[nH]2)cc1 | 15.5% | ? | ? | · | 3.16µM*
O=C(NCc1ccccc1Cl)c1ccc2c(c1)N(Cc1ccccc1)C(=O)c1ccccc1S2 | · | · | 0.1% | · | ·
Clc1ccc2nc(CSc3nnc4ccccn34)cn2c1 | 8.2µM* | 0.501µM* | 7.57µM* | 10µM* | 1µM*
Cc1ccc(/C=C/C(=O)Nc2ccc3nc(N4CCC(C)CC4)cc(C)c3c2)cc1 | · | · | 4.9% | -0.8% | ·
Cc1cc(C(=O)CN2C(=O)NC3(CCCc4ccccc43)C2=O)c(C)n1Cc1cccs1 (configuration not stated) | 11.4% | 11.7% | 6.01µM* | 9.6% | 2.1%
O=C(O)c1ccc(/C=C/c2nc3sc4c(c3c(=O)[nH]2)CCC4)cc1 | 3.2% | 5.1% | 19µM* | -13.3% | 12.9%
CC(Cc1ccco1)NC(=O)c1cccc(S(=O)(=O)N(C)C)c1 (configuration not stated) | 14.6µM* | ? | ? | · | ?
O=C(N/N=C/c1ccc([N+](=O)[O-])cc1)c1[nH]ncc1Br | ? | 2µM* | ? | 11.2µM* | 1µM*
CC(C)(C)C(=O)/C=C/c1ccc(Oc2ccccc2)cc1 | ? | ? | 6.01µM* | · | 6.31µM*
Cc1cccc(Oc2ccc(NC(=O)C3CC=CCC3C(=O)O)cc2)c1 (configuration not stated) | -6.4% | -3.1% | ? | -9.4% | 1.9%
O=C(NC1CCCCCC1)c1cccc(N2CCCC2=O)c1 | ? | 3.55µM* | 15.1µM* | 7.08µM* | 2.24µM*
CN(C)c1ccc(/C=N/NC(=O)COc2ccccc2)cc1 | 7.0% | 9.3% | 19µM* | 15.2% | 19.7%
COc1ccc(/C=N/N(C)c2cc(=O)n(C)c(=O)[nH]2)cc1OC | ? | -0.4% | 16.9µM* | 9.6% | 4.8%
Fc1cccc(CNc2ncnc3ccc(-c4ccoc4)cc23)c1 | · | -0.4% | 1.8% | · | -1.4%
COc1cccc(NC(=O)Nc2ccc3nc(N4CCN(C)CC4)cc(C)c3c2)c1 | · | · | 12µM* | · | ·
Cc1c(C(=O)N2CCOCC2)sc(NC(=O)c2ccccc2F)c1C#N | 0.1% | 4.7% | 2.1% | · | -0.2%
NNC(=O)COc1ccc(-c2nccc(-c3ccc(F)cc3)n2)cc1 | 7.4% | -14.0% | ? | · | -11.1%
CCOc1ccc(N2CCc3c(C)nc(SC)nc32)cc1 | -9.2% | -30.6% | 1.1% | -11.9% | -15.7%

Compound activity deposited in PubChem by National Center for Advancing Translational Sciences (NCATS).
